Assay results published in PubChem BioAssay (Tox21).
“And” between values parts separate entries of the source, which are not always exact repeats. Identical values can stand only once. Results filed as inconclusive are left out. More than one record can exist for a structure, and the calls need not agree. The source made the active and inactive calls. Unless noted, the call rests on the fitted dose curve; in most records, active means well fitted curve in the direction sought with a large enough effect in the repeat runs; inconclusive means weak or mixed curves; inactive means no such curve, though single readings can be large; an effect the other way counts as inactive or inconclusive.

How the values were obtained:
[1] = molecular target: Peroxisome proliferator-activated receptor delta (Homo sapiens) (UniProt Q03181); assay: qHTS assay to identify small molecule agonists of the peroxisome proliferator-activated receptor delta (PPARd) signaling pathway (AID 743212; calls by dose curve; further: on the % scale 0 is the no-effect control and ±100 the full control effect)
Chain of Peroxisome proliferator-activated receptor delta (Homo sapiens) (Q03181 whole entry, looked up): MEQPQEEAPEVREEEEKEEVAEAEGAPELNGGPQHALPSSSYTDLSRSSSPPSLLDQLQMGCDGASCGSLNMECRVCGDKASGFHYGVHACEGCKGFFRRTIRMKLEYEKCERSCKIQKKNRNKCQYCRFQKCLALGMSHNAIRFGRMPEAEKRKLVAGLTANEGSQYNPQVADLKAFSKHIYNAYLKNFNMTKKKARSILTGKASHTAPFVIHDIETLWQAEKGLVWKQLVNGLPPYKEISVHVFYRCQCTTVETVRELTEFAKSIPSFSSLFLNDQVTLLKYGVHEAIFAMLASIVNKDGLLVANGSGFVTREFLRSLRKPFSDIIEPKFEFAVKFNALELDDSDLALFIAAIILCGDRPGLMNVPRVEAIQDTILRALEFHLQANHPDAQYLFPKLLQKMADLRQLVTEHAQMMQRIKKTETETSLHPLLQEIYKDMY
Outline: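 GeneBLAzer PPARd UAS-bla HEK293H cells (beta-lactamase reporter under UAS control), plated and rested 5 h at 37 C, then exposed to compounds in DMSO at 37 C; LiveBLAzer B/G FRET substrate added, 2 h room temperature, fluorescence read.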

[2] = qHTS assay to identify small molecule antagonists of the farnesoid-X-receptor (FXR) signaling pathway - cell viability counter screen (AID 743221; active means well fitted cell-killing curve with a large enough effect in the repeat runs, not every such curve was filed as active; further: nearly all actives have a fitted effect of over 50% in size; further: potency means the concentration at half of the fitted maximal effect)
Outline: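 Quantitative HTS of the Tox21 10K library run in parallel with the beta-lactamase reporter read. HEK 293T cells carrying a UAS-driven bla reporter got compound and 50 uM CDCA (final) for 16 h; ATP-based luminescence followed.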

[3] = qHTS assay to identify small molecule agonists of the NFkB signaling pathway - cell viability counter screen (AID 1159515; calls by dose curve; further: nearly all actives have a fitted effect of over 55% in size; further: potency means the concentration at half of the fitted maximal effect)
Outline: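 Using the same wells as the NFkB reporter read, ME-180 NFkB-bla cells given compounds for 5 hr were assessed for viability via CellTiter-Glo, with luminescence taken after a 30 min room-temperature incubation.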

[4] = qHTS assay to identify small molecule antagonists of the retinoid-related orphan receptor gamma (ROR-gamma) signaling pathway - cell viability counter screen (AID 1159520); further: nearly all actives have a fitted effect of over 50% in size; further: potency means the concentration at half of the fitted maximal effect
Outline: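 Tet-on ROR gamma CHO cells (1,000/well) were plated 4 hr, given compounds in DMSO for 2 hr at 37 C, then induced with 1 uM final doxycycline for 16 hr. Viability was read as ATP by CellTiter-Glo luminescence after 30 min.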

[5] = molecular target: Nuclear receptor ROR-gamma (Homo sapiens) (UniProt P51449); assay: qHTS assay to identify small molecule antagonists of the retinoid-related orphan receptor gamma (ROR-gamma) signaling pathway (AID 1159521; further: nearly all actives have a fitted effect of over 50% in size; further: potency means the concentration at half of the fitted maximal effect)
Outline: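 RORγ antagonism is scored from reduced reporter luminescence in Tet-on CHO cells. Induction used 1 uM final doxycycline hyclate for 16 h at 37 C, following a 2 h compound exposure.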

[6] = qHTS assay to identify small molecule agonists of the AP-1 signaling pathway - cell viability counter screen (AID 1159525; calls by dose curve; further: nearly all actives have a fitted effect of over 55% in size; further: potency means the concentration at half of the fitted maximal effect)
Outline: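 ME-180 AP-1-bla, 2500 cells/well, Opti-MEM + 0.5% dialyzed FBS; overnight 37 °C; cpd 15-pt titration, 5 h 37 °C; CellTiter-Glo 30 min RT; luminescence read; normalised to TOAB and DMSO controls.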

[7] = qHTS assay to identify small molecule agonists of the peroxisome proliferator-activated receptor delta (PPARd) signaling pathway - cell viability counter screen (AID 743211); further: nearly all actives have a fitted effect of over 55% in size; further: potency means the concentration at half of the fitted maximal effect
Outline: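 Viability of GeneBLAzer PPARd UAS-bla HEK293H cells was assessed after 17 h compound incubation at 37C, using CellTiter-Glo reagent added after the reporter read and luminescence recorded 30 min later.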

[8] = qHTS assay to identify small molecule antagonists of the peroxisome proliferator-activated receptor delta (PPARd) signaling pathway - cell viability counter screen (AID 743213); further: nearly all actives have a fitted effect of over 50% in size; further: potency means the concentration at half of the fitted maximal effect
Outline: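 Luminescence from CellTiter-Glo, added after the bla read and incubated 30 min at room temperature, gives viability of HEK293H PPARd-bla cells exposed to compounds for 17 h at 37 C with 300 nM L165041.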

[9] = qHTS assay to identify small molecule agonists of the farnesoid-X-receptor (FXR) signaling pathway - cell viability counter screen (AID 743218); further: nearly all actives have a fitted effect of over 45% in size; further: potency means the concentration at half of the fitted maximal effect
Outline: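 Parallel cytotoxicity test: compound-treated (16 h, 37 C) HEK 293T FXR-bla reporter cells were lysed with CellTiter-Glo and luminescence recorded.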

[10] = qHTS assay to identify small molecule agonists of the vitamin D receptor (VDR) signaling pathway - cell viability counter screen (AID 743224); further: nearly all actives have a fitted effect of over 50% in size; further: potency means the concentration at half of the fitted maximal effect
Outline: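 Plated VDR-bla cells (4 h, 37C) received compound, incubated 16 h, then LiveBLAzer substrate 2 h RT; CellTiter-Glo added afterwards, luminescence read at 30 min.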

[11] = qHTS assay to identify small molecule antagonists of the vitamin D receptor (VDR) signaling pathway - cell viability counter screen (AID 743225); further: nearly all actives have a fitted effect of over 50% in size; further: potency means the concentration at half of the fitted maximal effect
Outline: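 Cells (VDR-UAS-bla HEK 293T) are plated, rested 4 h at 37C, dosed with compound and 3 nM final 1-alpha,25-dihydroxy vitamin D3, and incubated 16 h. Viability is taken from CellTiter-Glo luminescence in the reporter wells.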

[12] = molecular target: Peroxisome proliferator-activated receptor delta (Homo sapiens) (UniProt Q03181); assay: qHTS assay to identify small molecule antagonists of the peroxisome proliferator-activated receptor delta (PPARd) signaling pathway (AID 743215; active means well fitted inhibition curve with a large enough effect in the signal ratio in the repeat runs, not every such curve was filed as active; the % refers to the signal ratio;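 further: cells stimulated with agonist L165041 at 300 nM final during compound exposure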; further: potency means the concentration at half of the fitted maximal effect)
Outline: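 HEK293H UAS-bla, PPARd; agonist L165041 300 nM final with cpd in DMSO; 37 C 17 h; FRET substrate, RT 2 h; fluorescence intensity.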

[13] = molecular target: Bile acid receptor (Homo sapiens) (UniProt Q96RI1); assay: qHTS assay to identify small molecule agonists of the farnesoid-X-receptor (FXR) signaling pathway (AID 743220; active means well fitted activation curve with a large enough effect in the signal ratio in the repeat runs, not every such curve was filed as active; the % refers to the signal ratio; further: on the % scale 0 is the no-effect control and ±100 the full control effect)
Chain of Bile acid receptor (Homo sapiens) (Q96RI1 whole entry, looked up): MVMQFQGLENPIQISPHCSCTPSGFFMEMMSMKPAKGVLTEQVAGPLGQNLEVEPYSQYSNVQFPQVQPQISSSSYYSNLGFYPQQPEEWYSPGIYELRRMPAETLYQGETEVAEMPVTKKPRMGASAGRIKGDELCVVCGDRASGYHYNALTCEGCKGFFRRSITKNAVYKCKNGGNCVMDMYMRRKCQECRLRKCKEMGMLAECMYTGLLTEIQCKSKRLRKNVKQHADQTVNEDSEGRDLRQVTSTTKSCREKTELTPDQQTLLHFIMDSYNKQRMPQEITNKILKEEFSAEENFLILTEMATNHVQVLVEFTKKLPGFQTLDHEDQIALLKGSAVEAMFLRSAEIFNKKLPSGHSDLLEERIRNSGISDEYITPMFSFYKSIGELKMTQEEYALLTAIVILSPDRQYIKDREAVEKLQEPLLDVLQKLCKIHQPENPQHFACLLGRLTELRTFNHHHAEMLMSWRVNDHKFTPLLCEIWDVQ
Outline: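 Beta-lactamase reporter under UAS control in GeneBLAzer FXR HEK 293T cells (5000/well) measured with LiveBLAzer FRET substrate after 2 h at room temperature. Compound exposure lasted 16 h at 37C.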

[14] = molecular target: Retinoic acid receptor RXR-alpha (Homo sapiens) (UniProt P19793); assay: qHTS assay to identify small molecule agonists of the RXR signaling pathway (AID 1159527; calls by dose curve; further: on the % scale 0 is the no-effect control and ±100 the full control effect; nearly all actives have a fitted effect of over 35% in size)
Chain of Retinoic acid receptor RXR-alpha (Homo sapiens) (P19793 whole entry, looked up): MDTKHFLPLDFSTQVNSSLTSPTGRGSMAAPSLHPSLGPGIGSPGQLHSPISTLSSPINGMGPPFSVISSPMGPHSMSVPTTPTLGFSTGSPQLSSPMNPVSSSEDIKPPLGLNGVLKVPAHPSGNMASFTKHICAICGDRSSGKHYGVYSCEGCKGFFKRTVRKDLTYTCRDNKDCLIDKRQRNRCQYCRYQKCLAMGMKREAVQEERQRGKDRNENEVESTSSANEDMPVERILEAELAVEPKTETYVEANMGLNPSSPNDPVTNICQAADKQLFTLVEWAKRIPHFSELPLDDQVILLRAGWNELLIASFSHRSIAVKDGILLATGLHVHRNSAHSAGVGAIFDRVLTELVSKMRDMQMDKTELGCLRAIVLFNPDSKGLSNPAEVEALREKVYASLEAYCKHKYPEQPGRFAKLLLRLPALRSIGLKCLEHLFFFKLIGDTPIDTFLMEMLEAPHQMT
Outline: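 qHTS of the Tox21 10K library in GeneBLAzer RXR-alpha HEK 293T cells carrying a beta-lactamase reporter […]; 16 hr treatment, 9-cis retinoic acid as agonist control, FRET read-out.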

[15] = molecular target: Vitamin D3 receptor (Homo sapiens) (UniProt P11473); assay: qHTS assay to identify small molecule antagonists of the vitamin D receptor (VDR) signaling pathway (AID 743223; active means well fitted inhibition curve with a large enough effect in the signal ratio in the repeat runs, not every such curve was filed as active; the % refers to the signal ratio; further: potency means the concentration at half of the fitted maximal effect)
Chain of Vitamin D3 receptor (Homo sapiens) (P11473 whole entry, looked up): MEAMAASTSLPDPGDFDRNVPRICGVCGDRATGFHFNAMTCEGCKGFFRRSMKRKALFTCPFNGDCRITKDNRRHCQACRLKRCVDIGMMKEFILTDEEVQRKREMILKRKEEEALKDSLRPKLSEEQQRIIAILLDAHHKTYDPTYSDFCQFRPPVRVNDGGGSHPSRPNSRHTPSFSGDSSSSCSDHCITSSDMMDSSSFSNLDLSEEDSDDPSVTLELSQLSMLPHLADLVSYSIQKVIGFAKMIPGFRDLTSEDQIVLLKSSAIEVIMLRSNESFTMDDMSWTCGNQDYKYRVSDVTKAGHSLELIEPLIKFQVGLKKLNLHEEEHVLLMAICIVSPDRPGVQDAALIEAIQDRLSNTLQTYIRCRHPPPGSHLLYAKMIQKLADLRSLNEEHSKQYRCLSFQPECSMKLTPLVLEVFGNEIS
Outline: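 Fluorescence from LiveBLAzer B/G FRET substrate, read after 2 h at room temperature, reflects beta-lactamase reporter activity in VDR-bla cells treated 16 h at 37C with compounds and agonist 1alpha,25-dihydroxyvitamin D3 (3 nM final).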

[16] = molecular target: Bile acid receptor (Homo sapiens) (UniProt Q96RI1); assay: qHTS assay to identify small molecule antagonists of the farnesoid-X-receptor (FXR) signaling pathway (AID 743217; active means well fitted inhibition curve with a large enough effect in the signal ratio in the repeat runs, not every such curve was filed as active; the % refers to the signal ratio; further: on the % scale 0 is the no-effect control and ±100 the full control effect)
Outline: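 GeneBLAzer FXR-UAS-bla HEK 293T, CDCA-stimulated (50 uM final). Compound treatment 16 h, 37 °C. Detection: beta-lactamase cleavage of B/G FRET substrate, fluorescence.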

[17] = molecular target: Vitamin D3 receptor (Homo sapiens) (UniProt P11473); assay: qHTS assay to identify small molecule agonists of the vitamin D receptor (VDR) signaling pathway (AID 743222; calls by dose curve; further: on the % scale 0 is the no-effect control and ±100 the full control effect)
Outline: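 In VDR-bla cells, compound-induced beta-lactamase expression is quantified by FRET substrate fluorescence. Treatment lasts 16 h at 37C; substrate develops 2 h at room temperature.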

N=C1C=CC(=C(c2ccc(N)cc2)c2ccc(N)cc2)C=C1
inactive: Potency [1] | Potency [2] | Potency [3] | Potency [6]
active: Potency [4] 13.7 µM | Potency [5] 15.4 µM

CCCCCCCCCCCCc1ccc(O)cc1
active: Potency [7] 24.5 µM | Potency [8] 24.5 µM | Potency [9] 34.7 µM | Potency [2] 43.6 µM | Potency [10] 12.3 µM | Potency [11] 17.4 µM | Potency [3] 24.5 µM | Potency [4] 30.6 µM | Potency [5] 24.3 µM | Potency [6] 17.4 µM

Cc1cc(CCN2CCN(c3nsc4ccccc34)CC2)cc2c1NC(=O)CC2(C)C
active: Potency [7] 21.9 µM | Potency [8] 19.5 µM | Potency [12] 19.5 µM | Potency [9] 21.9 µM | Potency [2] 38.9 µM | Potency [10] 17.4 µM | Potency [11] 19.5 µM | Potency [3] 54.9 µM | Potency [4] 61.1 µM | Potency [5] 9.69 µM | Potency [6] 54.9 µM

OCc1c[nH]c2ccccc12
inactive: Potency [2] | Potency [3] | Potency [4] | Potency [5] | Potency [6]

Cc1ccc2oc(CN(Cc3ccccc3)C(=O)Nc3c(F)cc(F)cc3F)c(-c3ccc(Cl)cc3)c2c1
inactive: Potency [7] | Potency [8] | Potency [9] | Potency [13] | Potency [10] | Potency [11] | Potency [3] | Potency [4] | Potency [6] | Potency [14]
active: Potency [5] 14.9 µM

CCCCCCCCCCCCCCCCCC[N+](C)(C)Cc1ccccc1
active: Potency [7] 11.1 µM | Potency [8] 13.9 µM | Potency [9] 19.7 µM | Potency [2] 27.8 µM | Potency [15] 22.1 µM | Potency [10] 13.9 µM | Potency [11] 7.84 µM | Potency [3] 22.1 µM | Potency [4] 27.6 µM | Potency [5] 15.5 µM | Potency [6] 39.3 µM

[Cl][Bi]([Cl])([c]1ccccc1)([c]1ccccc1)[c]1ccccc1
active: Potency [7] 5.46 µM | Potency [8] 4.87 µM | Potency [9] 5.46 µM | Potency [2] 10.9 µM | Potency [10] 3.87 µM | Potency [11] 2.44 µM | Potency [3] 54.6 µM | Potency [4] 12.1 µM | Potency [5] 2.16 µM

Oc1ccc2cc(SSc3ccc4cc(O)ccc4c3)ccc2c1
inactive: Potency [1] | Potency [16] | Potency [13] | Potency [2] | Potency [10] | Potency [3] | Potency [6]
active: Potency [12] 17.4 µM | Potency [4] 48.6 µM | Potency [5] 48.6 µM

CC[C@@]1(O)C(=O)OCc2c1cc1n(c2=O)Cc2c-1nc1ccccc1c2/C=N/OC(C)(C)C
active: Potency [7] 11.9 µM | Potency [9] 13.3 µM | Potency [4] 0.944 µM | Potency [5] 15 µM
inactive: Potency [3] | Potency [6]

CC1=C(C(=O)OC(C)C)C(c2cccc([N+](=O)[O-])c2)C(C(=O)OC2CN(C(c3ccccc3)c3ccccc3)C2)=C(N)N1 (stereo not drawn)
inactive: Potency [12]
active: Potency [7] 11.9 µM | Potency [9] 13.3 µM | Potency [2] 26.6 µM | Potency [3] 10.7 µM | Potency [4] 26.6 µM | Potency [5] 21.1 µM | Potency [6] 15.1 µM

C[C@H](CCC(=O)O)[C@H]1CC[C@H]2[C@@H]3CC[C@@H]4C[C@H](O)CC[C@]4(C)[C@H]3CC[C@]12C
active: Potency [10] 24.5 µM | Potency [3] 49 µM | Potency [6] 48.8 µM
60.9 µM (active) and inactive: Potency [4]
inactive: Potency [12] | Potency [11] | Potency [5]
inactive and 43.6 µM (active): Potency [2]

CCCC(c1cc(C(C)(C)C)c(O)cc1C)c1cc(C(C)(C)C)c(O)cc1C
active: Potency [7] 11.1 µM | Potency [8] 19.7 µM | Potency [9] 12.5 µM | Potency [2] 19.7 µM | Potency [11] 14 µM | Potency [3] 11.1 µM | Potency [4] 15.5 µM | Potency [5] 13.9 µM | Potency [6] 7 µM

CCCCCCCCS(=O)C(C)Cc1ccc2c(c1)OCO2 (stereo not drawn)
active: Potency [7] 50 µM | Potency [10] 50 µM | Potency [11] 44.5 µM
inactive: Potency [13] | Potency [3] | Potency [4] | Potency [5] | Potency [6]

O=[N+]([O-])c1cc(Cl)c(Cl)c(Cl)c1Cl
inactive: Potency [8] | Potency [9] | Potency [13] | Potency [2] | Potency [10] | Potency [11] | Potency [3] | Potency [4] | Potency [5] | Potency [6]

Cc1cc(O)c(Cl)c(C)c1Cl
active: Potency [7] 43.6 µM | Potency [9] 49 µM | Potency [2] 49 µM | Potency [11] 38.9 µM | Potency [3] 54.9 µM
inactive: Potency [17] | Potency [4] | Potency [5] | Potency [6] | Potency [14]

CCCCN1C(=O)[C@@H]([C@H](O)C2CCCCC2)NC(=O)C12CCN(Cc1ccc(Oc3ccc(C(=O)O)cc3)cc1)CC2
inactive: Potency [7] | Potency [8] | Potency [12] | Potency [2] | Potency [3] | Potency [4] | Potency [5] | Potency [6]

CCN1/C(=C/C=C/c2sc3ccccc3[n+]2CC)Sc2ccccc21
inactive: Potency [13] | Potency [11] | Potency [3] | viability change, negative = cytotoxic [6] -11.9% [at 15.8 µM]
active: Potency [7] 14.6 µM | Potency [10] 4.61 µM | Potency [4] 11.6 µM | Potency [5] 2.31 µM
